# Reference: publication PMC5540273 (PLoS ONE, 2017)
# How the values were obtained:
# Details in all cases: concentration: 1 μM, replicates: in singlicate; n = 1
# [1] = test system: PIM1
# [2] = test system: PIM2
# [3] = test system: PIM3
# [4] = test system: PIP5K1A
# [5] = test system: PIP5K1C
# [6] = test system: PIP5K2B
# [7] = test system: T1, PIP5K2C
# T1 construct: gene PIP4K2C
# [8] = test system: T2, PKAC-alpha
# T2 construct: gene PRKACA
# [9] = test system: T3, PKAC-beta
# T3 construct: gene PRKACB
# [10] = test system: PKMYT1
# 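Note: KINOMEscan kinase panel screen.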
SMILES,%Inh [1] [%],%Inh [2] [%],%Inh [3] [%],%Inh [4] [%],%Inh [5] [%],%Inh [6] [%],%Inh [7] [%],%Inh [8] [%],%Inh [9] [%],%Inh [10] [%]
CCn1c(-c2cccnc2O)nc2cnccc21 [SB-736715],0,0,0,0,0,0,19,4,0,0
Cc1ccc(NC(=O)Nc2cc(C(C)(C)C)nn2-c2ccccc2)cc1 [GSK1014915],0,0,0,0,29,12,3,0,0,14
Cc1cc(NCC(c2ccccc2)c2ccccc2)nc(NCc2ccc(C(F)(F)F)cc2)n1 [GW497681],12,0,0,0,53,8,0,0,0,0
Fc1cccc(COc2nnc(-c3ccc4c(c3)CCO4)o2)c1,11,8,0,31,6,29,10,0,0,11
CS(=O)(=O)c1ccc(-c2c(-c3ncn[nH]3)sc(N3CCOCC3)c2C#N)cc1,0,0,0,0,0,14,0,0,7,0
COc1ccc(CNC(=O)NC2CCN(c3ccnc(Nc4cc(OC)c(OC)c(OC)c4)n3)C2)cc1 (centres unmarked) [GSK1379748],7,0,0,36,73,7,87,0,0,3
Clc1cc(Cl)cc(Nc2ccnc(Nc3cc(Cl)cc(Cl)c3)n2)c1 [GSK175726],20,0,0,9,39,7,26,10,0,8
COc1ccc(Nc2nccc(-c3cccc(NC(=O)c4cc5cc(F)ccc5[nH]4)c3)n2)cc1 [GSK1229782],36,0,30,0,15,12,81,15,21,6
Cl.O=C(Nc1cccc(-c2nn3ncccc3c2-c2ccnc(Nc3cccnc3)n2)c1)c1c(F)cccc1F [GSK312879],11,0,0,2,11,4,0,14,19,20
Cn1cncc1-c1ccc2ncnc(Nc3ccc(OCc4ccccc4)cc3)c2c1 [GW320571],0,2,0,0,16,17,76,0,8,8
COc1cccc(NC(=O)NC2CCN(c3ccnc(Nc4ccc(F)cc4)n3)C2)c1 (centres unmarked) [GSK1379721],9,0,0,38,59,0,0,0,0,0
Cc1c(Cn2ccn3c(=O)cc(N4CCOCC4)nc23)cccc1C(F)(F)F [GSK2289044],0,0,4,0,10,15,0,11,0,0
Nc1ncnc2[nH]c(-c3ccccc3)nc12 [AH5015],0,0,21,0,29,0,21,1,7,0
Cl.Oc1ccc(-c2nc(-c3ccccc3)[nH]c2-c2ccncc2)cc1 [SB-428218],44,0,42,72,49,0,58,0,16,14
Cc1cccc(-c2nc(C)cc(Nc3ccncc3)n2)n1 [GSK257997],19,0,37,0,39,7,0,3,17,12
Cc1ccc(NC(=O)Nc2cccc(Cl)c2)cc1-c1ccc(C(=O)Nc2ccncc2)cc1 [GSK1398468],15,0,0,0,33,0,28,0,4,0
C[C@@H]1CCCCN1c1cc(-c2ccc3c(N)n[nH]c3c2)nc(N)n1 [GSK2258759],0,0,7,0,44,4,0,0,0,2
O=C(Nc1n[nH]c2nc(-c3nccs3)c(Br)cc12)C1CC1 [SB-742251],0,0,0,7,67,23,27,0,0,3

SMILES,%Inh [1] [%],%Inh [2] [%],%Inh [3] [%],%Inh [4] [%],%Inh [5] [%],%Inh [6] [%],%Inh [7] [%],%Inh [8] [%],%Inh [9] [%],%Inh [10] [%]
CC(=O)Nc1nc2cnc(Nc3cc(NC(=O)c4cccc(CCC#N)c4)ccc3C)nc2s1,5,19,9,13,0,45,4,15,0,0
COc1ccccc1CNC(=O)c1cc(C(=O)c2ccccc2C)c[nH]1 [GSK364507],0,0,0,0,26,8,25,0,0,0
Fc1cc(Cl)ccc1Nc1ccnc2cc(I)ccc12 [GW551191],22,0,6,0,30,0,10,0,0,1
Cc1cccc(-c2nc(-c3ccc(S(C)(=O)=O)cc3)sc2-c2ccnc(NCCc3ccccc3)c2)c1,0,9,0,2,17,22,7,0,17,0
CCCc1ccc(S(=O)(=O)NC2CCN(c3ccnc(Nc4ccc(F)cc4)n3)C2)cc1 (centres unmarked) [GSK1379715],0,0,0,19,42,10,47,81,0,12
Cl.NC(=O)c1cccc(Nc2nccc(Nc3ccc(Oc4cccc(Cl)c4)c(Cl)c3)n2)c1 [GW659008],15,0,1,15,45,32,60,0,0,0
O=C(Nc1ccccc1)Nc1cccc(Oc2ccc3nccn3n2)c1,0,2,0,9,49,15,48,48,70,0
Cc1csc(-c2nc(Nc3ccncc3)c3ccccc3n2)n1 [GW869640],31,0,17,0,29,2,2,14,44,16
CC(C)(C)c1ccc(C(=O)Nc2cn3cc(-c4cccnc4)ccc3n2)cc1,32,12,44,0,17,18,53,13,33,19
O=S(=O)(c1ccc(-c2ccnc3[nH]ccc23)cc1)N1CCCC1 [GSK846226],13,0,8,37,19,0,0,81,71,0
O=C(Nc1n[nH]c2cc(-c3cccc(F)c3F)ccc12)C1CC1 [SB-733894],8,0,32,0,0,0,0,0,0,40
COc1ccccc1-c1ccc2c(NC(=O)C3CC3)n[nH]c2n1 [SB-711239],13,0,0,41,53,30,19,6,2,0
COc1ccc2nc(-c3cccc(C)n3)nc(Nc3ccncc3)c2c1 [GSK204919],0,0,0,4,28,0,0,3,0,1
Cn1ccc2ncnc(Oc3ccc(NC(=O)Nc4ccccc4)cc3)c21,8,13,22,0,5,5,1,16,17,16
COc1cc(Nc2nccc(N3CCC(NC(=O)Nc4cc(C)ccc4C)C3)n2)cc(OC)c1OC (centres unmarked) [GSK1379762],0,0,0,0,21,16,70,5,0,0
O=C1NC(=O)C(N2CCc3ccccc32)=C1c1ccccc1Cl [SB-373598],0,9,7,0,29,35,1,22,39,11
CN(C)CCN(C)C(=O)c1cc(-c2ccncc2)c(-c2ccc(Cl)c(O)c2)o1.Cl.Cl [SB-710397],0,0,0,1,67,8,42,9,0,0
